# VDR inh: blocks the human vitamin D receptor | VDR-SRC2-3 peptide fluorescence polarization, 2 h | Potency, µM, hits mostly inhibitors | actives 0.93% (n = 400,000)
#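 Compounds are added to VDR with labelled SRC2-3 coactivator peptide and held 2 h at room temperature. Inhibition of the VDR–peptide interaction is then read as a change in fluorescence polarization.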
# Sfp inh: inhibitors of Bacillus subtilis Sfp phosphopantetheinyl transferase; Q9F4F7; Biochemical Sfp PPTase activity, qHTS; Potency, µM, usual class: inhibitors; actives 3.5% (n = 310,000);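 also: the enzyme is Sfp with the accession as filed and its product quenches rhodamine fluorescence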
#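 Reaction rates are the 30-min fluorescence difference (ex 525, em 598 nm) in wells containing 15 nM Sfp, 5 uM rhodamine-CoA and 12.5 uM BHQ-2-YbbR at pH 7.6 with 10 mM MgCl2.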
# PLK1 PBD inh: PLK1 (human) polo-box domain binding inhibition; Plk1 PBD binding of FITC phosphopeptide, fluorescence polarization; Potency, µM, usual class: inhibitors; actives 2.8% (n = 360,000); AID 720504; also: series mostly up to about 57 µM; nearly all actives have a fitted effect of over 65% in size
# CCT modulator: modulators of cytosolic chaperonin (CCT/TRiC) activity. purified chaperonin ATPase assay, HTRF ADP detection, 30 min. activity change, % (concentration not given with the values), hits read low. actives 0.3% (n = 360,000); in the data active = activity change below about -30%
#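 Enzyme 40 or 20 nM (batch-dependent) in Tris pH 7.4/KCl/MgCl2/DTT; cpd 76 uM single point; ATP 10 uM; 30 min 37 °C; Transcreener ADP HTRF detection, 30 min RT; ratio 665/615.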
# MmCpn inh: blocks the Methanococcus maripaludis chaperonin Mm-Cpn; purified Mm-Cpn ATPase, ADP Transcreener TR-FRET; Potency, µM (doses to about 76.9 µM), actives largely listed as inhibitors; actives 0.031% (n = 330,000); also: nearly all actives have a fitted effect of over 80% in size
#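 ATPase read-out: TR-FRET ADP immunoassay (anti-ADP Eu cryptate vs ADP-d2), ex 320 nm, em 590/665 nm; signal drops as ADP forms. Enzyme 25 nM, ATP 10 uM, 30 min at 37°C after 10 min compound preincubation.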
# G9a block: G9a (human) methyltransferase inhibition; Q96KQ7; G9a H3K9 monomethylation, AlphaScreen, 2 h; Potency, µM (doses to about 102 µM), hits mostly inhibitors; actives 8.8% (n = 350,000); also: nearly all actives have a fitted effect of over 75% in size
# Target sequence (Q96KQ7 913-1193 limits assumed): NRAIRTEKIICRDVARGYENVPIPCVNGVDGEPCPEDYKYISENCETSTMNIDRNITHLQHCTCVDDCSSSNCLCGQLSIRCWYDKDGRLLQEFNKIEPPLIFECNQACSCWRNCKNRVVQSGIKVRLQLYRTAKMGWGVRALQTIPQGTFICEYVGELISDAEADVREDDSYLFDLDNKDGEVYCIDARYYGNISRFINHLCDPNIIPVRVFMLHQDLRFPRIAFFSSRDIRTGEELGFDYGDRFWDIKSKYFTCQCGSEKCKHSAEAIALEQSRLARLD
#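 Chemiluminescent proximity detection of H3K9 monomethylation, read after 10 min bead incubation in the dark. Reaction: 20 nM G9a, 500 nM biotin-H3K9 peptide, 20 uM SAM cofactor, 2 h, room temperature, following 15 min enzyme-compound preincubation.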
# A number is an active result; - = inactive; ? = inconclusive; . = no result shown; [ ] = remark or other dose. This is a sample that favours compounds with a hit; in the whole collection about 10% have one here. Unless noted, calls follow the shape of the dose curve; as a rule, active = well fitted curve in the direction sought with a large enough effect; inconclusive = small, poorly fitted or top-dose-only effect, or another doubt; inactive = no such curve, though single readings can be large; an effect the other way counts as inactive or inconclusive.
SMILES,VDR inh,Sfp inh,PLK1 PBD inh,CCT modulator,MmCpn inh,G9a block
S=c1nc[nH]c2c1sc1nc(-c3ccccc3)c3c(c12)CCCC3,-,-,29.9µM,-,-,-
Cn1ncc(Br)c1C(=O)N1CCCCCC1,-,-,-,-,-,32µM
O=C(Cn1ccc2cc(S(=O)(=O)N3CCCCCC3)ccc21)NCCc1ccccc1Cl,-,.,.,.,.,?
COc1cc(NC(=O)Cn2cnc(S(=O)(=O)N3CCc4ccccc43)c2)cc(OC)c1OC,-,-,-,-,-,-
Cn1c(=O)[nH]c(=O)c2c1nc(Br)n2CCCc1ccccc1,.,-,.,.,-,-
Nc1nc2n(n1)C(=O)CC(c1ccccc1)N2 (stereo unspecified),-,-,27µM,-,-,-
CC(=O)c1ccc(S(=O)(=O)N2CCN(C(=O)c3ccc(COc4ccccc4)o3)CC2)cc1,-,.,-,-,-,50µM
O=C(Cn1cnc2cc([N+](=O)[O-])ccc2c1=O)N(Cc1ccccc1)C1CCS(=O)(=O)C1 (stereo unspecified),-,-,-,-,-,?
COc1ccc(NS(=O)(=O)c2cccc3nonc23)c(OC)c1,-,-,-,-,-,40µM
Cn1ncc(Br)c1C(=O)N1CCCC1,-,-,-,-,-,.
CCc1nnc(NC(=O)c2ccc(S(=O)(=O)N(CC)Cc3ccccc3)cc2)o1,-,-,2.99µM,-,-,-
CC(Sc1nnc2n1CCCCC2)C(=O)Nc1ccc(S(N)(=O)=O)cc1 (stereo unspecified),-,.,-,-,-,45µM
CCc1cc2c(nc1CC)CCN(CC/C(C)=N/O[C@@H](C)c1cn([C@H](CO)Cc3ccccc3)nn1)C2,.,-,.,.,.,.
Cc1cc(C)cc(NC(=O)Cn2c(C(F)(F)F)nc3ccccc32)c1,-,.,.,.,.,-
Cc1ccc(C(=O)c2cn(Cc3c(F)cccc3Cl)c3nc(C)ccc3c2=O)cc1,-,.,.,.,.,-
Cc1ccc(OC(=O)c2cc(-c3ccccc3)nc3ccc(C)cc23)cc1,-,.,.,.,.,-
COc1ccc(C(=O)NC(=S)Nc2ccc(S(=O)(=O)Nc3cc(OC)ncn3)cc2)cc1,-,-,-,-,-,?
Cc1[nH]c2ccccc2c1C(=O)/C=C\c1ccccc1Cl,-,-,-,-,-,?
Cc1cccc(-n2nc3c(c2NC(=O)c2ccc(Br)o2)CSC3)c1,-,?,-,-,?,39.8µM
Nc1nnnn1/N=C/c1cc(Cl)cc(Cl)c1O,-,-,12µM,-,-,.
CCn1c(CCn2ccnc2C)n[nH]c1=S,-,-,-,-,-,?
COC(=O)C1C[C@@H]2C3=C(C(=O)[C@@](C)(NC(=O)c4ccccc4)C3[C@H](C(=O)OC)C1)[C@H](C)n1c(=O)n(-c3ccccc3)c(=O)n12 (stereo partly specified),-,-,.,.,.,.
NC(=O)c1cc2c3ccccc3ccn2c1-c1ccccc1,?,-,?,-,-,35µM
COc1ccc(CNS(=O)(=O)c2ccc(N3CCCC3)cc2Br)cc1,?,.,23.8µM,-,-,.
Cc1cccc(CN2C(=O)c3ccccc3S(=O)(=O)c3ccc(C(=O)N4CCN(c5cc(C)ccc5C)CC4)cc32)c1,-,.,.,.,.,?
SMILES,VDR inh,Sfp inh,PLK1 PBD inh,CCT modulator,MmCpn inh,G9a block
O=C(CSC1=Nc2ccccc2N=C(c2ccc(F)cc2)C1)NCc1ccccc1,-,.,.,.,.,-
CC(=O)OCC1=C(C(=O)O)N2C(=O)C(NC(=O)c3ccc(COc4cccc(Cl)c4Cl)o3)C2SC1 (stereo unspecified),25.1µM,-,?,-,-,31.6µM
OCCN(Cc1ccccc1)Cc1ccccc1Cl,-,28µM,-,-,-,3.5µM
COc1cc(C(=O)N/N=C/c2ccc3c(c2)c2ccccc2n3C)ccc1O,-,-,-,-,-,-
COc1cc(NC(=O)c2ccc3c(SCC(=O)O)c4c(nc3c2)CCCC4)cc(OC)c1OC,-,-,-,-,-,?
COc1ccccc1N1C(=O)CC(N(O)c2ccccc2)C1=O (stereo unspecified),-,-,-,-,-,?
COCCn1nnnc1C(c1ccc(Cl)cc1)N1CCN(C(=O)c2ccco2)CC1 (stereo unspecified),-,-,-,-,-,56µM
CCc1cccc(NC(=O)CCCCCC2NC(=O)NC2C)c1 (stereo unspecified),-,-,-,-,-,1.26µM
O=C(N=C1c2ccccc2CN1c1cccc(Cl)c1)c1cccnc1,-,-,-,-,-,50.1µM
COc1ccc(C2c3sc(=O)[nH]c3SC3C4CCC(C4)C23)cc1 (stereo unspecified),-,-,-,-,-,?

# Screens deposited in PubChem by National Center for Advancing Translational Sciences (NCATS).
